Reference: PubChem BioAssay (NCI)
Where “and” joins values, the source holds several entries; their conditions need not be identical. Identical values can stand only once. This is part of a sample that, as a whole, favours compounds with a hit. Of some 83,000 tested, about 20% had one in any assay.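 Values shown are percent growth following 48 h exposure of cells in 96-well plates to a single concentration of compound; below 10 was considered active.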 Calls of active or inactive are those of the source.

Assays:
Experiment in all cases: NCI-60 one-dose screen, 48 h (100 = growth as untreated, 0 = no growth, -100 = all killed)
Details in all cases: 10 µM unless noted
DU-145 prostate = test system: DU-145 prostate
K-562 leukemia = test system: K-562 leukemia
MALME-3M melanoma = test system: MALME-3M melanoma
MDA-MB-231 breast = test system: MDA-MB-231 breast
RXF 393 renal = test system: RXF 393 renal
SF-268 CNS = test system: SF-268 CNS
SF-295 CNS = test system: SF-295 CNS
SF-539 CNS = test system: SF-539 CNS
UACC-257 melanoma = test system: UACC-257 melanoma
M14 melanoma = test system: M14 melanoma

`O=C(Nc1cccc(Cl)c1)c1cc2ccccc2cc1O` was tested, and the growth (DU-145 prostate) was 22.1% (inactive) and 25.1% (inactive), the growth (K-562 leukemia) was 25.8% (inactive) and 10.5% (inactive) and the growth (MALME-3M melanoma) was 2.77% (active) and -9.95% (active). For the same molecule, the growth (MDA-MB-231 breast) was 27% (inactive) and -1.46% (active), the growth (RXF 393 renal) was 18% (inactive) and 33% (inactive) and the growth (SF-268 CNS) was 21.2% (inactive) and 24.4% (inactive). For the same molecule, the growth (SF-295 CNS) was 13.5% (inactive) and 62.2% (inactive), the growth (SF-539 CNS) was 28.4% (inactive) and 11.7% (inactive) and the growth (UACC-257 melanoma) was 5.37% (active) and -16.3% (active). For the same molecule, the growth (M14 melanoma) was 48.4% (inactive) and 18.2% (inactive).
`O=C(O)C1C2C=CC(C2)C1C(=O)O` (stereo not given) was tested, and the growth (DU-145 prostate) was 113% (inactive) and 33% (inactive) and 117% (inactive), the growth (K-562 leukemia) was 107% (inactive) and 21.5% (inactive) and 95.5% (inactive) and the growth (MALME-3M melanoma) was 109% (inactive) and 70% (inactive). The growth (MDA-MB-231 breast) was 101% (inactive) and 66.9% (inactive) and 124% (inactive), the growth (RXF 393 renal) was 116% (inactive) and 38.8% (inactive) and 96.9% (inactive) and the growth (SF-268 CNS) was 115% (inactive) and 38.7% (inactive) and 105% (inactive). The growth (SF-295 CNS) was 101% (inactive) and 9.77% (active), the growth (SF-539 CNS) was 113% (inactive) and 27.8% (inactive) and 99.6% (inactive) and the growth (UACC-257 melanoma) was 99.8% (inactive) and 35.6% (inactive) and 97.9% (inactive). The growth (M14 melanoma) was 115% (inactive) and 39.1% (inactive) and 105% (inactive).
With `O=C1CCN(Cc2ccccc2)C(=S)N1` the growth (DU-145 prostate) was 140% (inactive) and 107% (inactive), the growth (K-562 leukemia) was 87% (inactive) and the growth (MALME-3M melanoma) was 92.6% (inactive) and 101% (inactive). The growth (MDA-MB-231 breast) was 125% (inactive) and 98.1% (inactive), the growth (RXF 393 renal) was 122% (inactive) and 121% (inactive) and the growth (SF-268 CNS) was 111% (inactive) and 99.5% (inactive). For the same molecule, the growth (SF-295 CNS) was 118% (inactive) and 133% (inactive), the growth (SF-539 CNS) was 111% (inactive) and 98.6% (inactive) and the growth (UACC-257 melanoma) was 114% (inactive) and 107% (inactive). For the same molecule, the growth (M14 melanoma) was 103% (inactive) and 112% (inactive).
`Cn1cnc([N+](=O)[O-])c1Sc1ncnc2nc[nH]c12` was tested, and the growth (DU-145 prostate) was 44.5% (inactive), the growth (K-562 leukemia) was 20.4% (inactive) and 23.6% (inactive) and the growth (MALME-3M melanoma) was 75.5% (inactive) and 93.8% (inactive). The growth (MDA-MB-231 breast) was 31.3% (inactive) and 57.8% (inactive), the growth (RXF 393 renal) was 79.5% (inactive) and 94.4% (inactive) and the growth (SF-268 CNS) was 69.1% (inactive) and 49.2% (inactive). For the same molecule, the growth (SF-295 CNS) was 33.5% (inactive) and 31.1% (inactive), the growth (SF-539 CNS) was 37.8% (inactive) and 33.3% (inactive) and the growth (UACC-257 melanoma) was 73.4% (inactive) and 98.4% (inactive). The growth (M14 melanoma) was 30.3% (inactive) and 21.4% (inactive).
`CC(=O)c1ccc2c(c1)N(CCCN1CCN(CCO)CC1)c1ccccc1S2` was tested, and the growth (DU-145 prostate) was 104% (inactive) and 53.3% (inactive), the growth (K-562 leukemia) was 95.3% (inactive) and -16.7% (active) and the growth (MALME-3M melanoma) was 86.5% (inactive) and -80% (active). The growth (MDA-MB-231 breast) was 91% (inactive) and -12.3% (active), the growth (RXF 393 renal) was 32.6% (inactive) and -8.21% (active) and the growth (SF-268 CNS) was 98.3% (inactive) and 37.5% (inactive). The growth (SF-295 CNS) was 100% (inactive) and -53% (active), the growth (SF-539 CNS) was 89% (inactive) and 14.7% (inactive) and the growth (UACC-257 melanoma) was 30.4% (inactive) and -66.5% (active). The growth (M14 melanoma) was 94.8% (inactive) and -87.4% (active).
`O=C(N/N=C/c1ccc2c(c1)OCO2)c1ccncc1` was tested, and the growth (DU-145 prostate) was 114% (inactive) and 113% (inactive), the growth (K-562 leukemia) was 106% (inactive) and the growth (MALME-3M melanoma) was 110% (inactive) and 82.1% (inactive). For the same molecule, the growth (MDA-MB-231 breast) was 94.5% (inactive) and 108% (inactive), the growth (RXF 393 renal) was 114% (inactive) and 103% (inactive) and the growth (SF-268 CNS) was 109% (inactive) and 102% (inactive). For the same molecule, the growth (SF-295 CNS) was 113% (inactive) and 107% (inactive), the growth (SF-539 CNS) was 101% (inactive) and 123% (inactive) and the growth (UACC-257 melanoma) was 92.9% (inactive) and 112% (inactive). For the same molecule, the growth (M14 melanoma) was 105% (inactive) and 103% (inactive).
With `CCN(CC)CCCC(C)Nc1cnc(C(=O)Nc2cc(F)cc3cccnc23)cn1` (stereo not given) the growth (DU-145 prostate) was 63.3% (inactive) and -82.2% (active), the growth (K-562 leukemia) was 3.95% (active) and 4.95% (active) and the growth (MALME-3M melanoma) was -8.34% (active) and -76.1% (active). For the same molecule, the growth (MDA-MB-231 breast) was 59.4% (inactive) and -55% (active), the growth (RXF 393 renal) was 33.8% (inactive) and -84.4% (active) and the growth (SF-268 CNS) was 51.9% (inactive) and -92.1% (active). The growth (SF-295 CNS) was 71.2% (inactive) and 3.03% (active), the growth (SF-539 CNS) was 83.1% (inactive) and 8.22% (active) and the growth (UACC-257 melanoma) was 76.8% (inactive) and -12.4% (active). The growth (M14 melanoma) was 21.9% (inactive) and -5.6% (active).
With `Nc1ccc(N=Nc2ccc(S(=O)(=O)O)cc2)cc1S(=O)(=O)O` the growth (DU-145 prostate) was 112% (inactive) and 104% (inactive), the growth (K-562 leukemia) was 105% (inactive) and the growth (MALME-3M melanoma) was 117% (inactive) and 112% (inactive). For the same molecule, the growth (MDA-MB-231 breast) was 88.2% (inactive) and 104% (inactive), the growth (RXF 393 renal) was 99.9% (inactive) and 61.2% (inactive) and the growth (SF-268 CNS) was 95.2% (inactive) and 103% (inactive). The growth (SF-295 CNS) was 121% (inactive) and 87.8% (inactive), the growth (SF-539 CNS) was 102% (inactive) and 100% (inactive) and the growth (UACC-257 melanoma) was 150% (inactive). For the same molecule, the growth (M14 melanoma) was 93.8% (inactive) and 117% (inactive).
